Assay results as given in PubChem BioAssay (EPA / NIEHS).
Results filed as inconclusive are left out. Activity calls are given as the source filed them. How the source made its calls: active means hit-call score of the fitted dose curve at least 0.9, where 1 is the maximum; inconclusive means response in the unintended direction; inactive means score below 0.9.

Each compound was assayed against human Dopamine Receptor D2 (DRD2), DRD2 (gene 1813) (UniProt P14416) (assay: NVS_GPCR_hDRD2s: NovaScreen (NVS) G Protein-Coupled Receptor Assay for human Dopamine Receptor D2 (DRD2) (AID 2283266)).
Description: NVS_GPCR_hDRD2s is a biochemical, single-readout assay that uses extracted gene-proteins from CHO in a cell-free assay. Measurements were taken 1.5 hours after chemical dosing in a 96-well plate.NVS_GPCR_hDRD2s is one of one assay component(s) measured or calculated from the NVS_GPCR_hDRD2s assay. It is designed to make measurements of radioligand binding, a form of binding reporter, as detected with scintillation counting signals by Filter-based radiodetection technology.Data from the assay component NVS_GPCR_hDRD2s was analyzed into 1 assay endpoint. This assay endpoint, NVS_GPCR_hDRD2s, was analyzed in the positive analysis fitting direction relative to DMSO as the negative control and baseline of activity. Using a type of binding reporter, loss-of-signal activity can be used to understand changes in the binding as they relate to the gene DRD2. Furthermore, this assay endpoint can be referred to as a primary readout, because the performed assay has only produced 1 assay endpoint. To generalize the intended target to other relatable targets, this assay endpoint is annotated to the gpcr intended target family, where the subfamily is rhodopsin-like receptor.
Binding assays used specific radioligands (tritiated, iodinated) with non-radioactive competitive displacement ligands in agonist or antagonist protocols (as indicated) and various reference compounds and inhibitors to titrate specific binding to receptors and transporters. Most enzyme assays (CYPs, kinases, phosphatases, proteases, HDACs) used recombinant protein and specific substrates (fluorescence mostly, some colorimetric and radioactive) and inhibitors, followed by a biochemical separation of substrate and product. All assays for the biochemical HTS were initially run in duplicate at a single concentration (10 uM for CYP450 assays and 25 uM for all others). […] Each assay was run with positive and negative controls, and concurrent controls on every plate. The follow-up (secondary) screen tested active chemical-pairs in concentration series, as well as a few additional assays not tested in the primary screen, some selected negative inactives, and several cases re-run in the concentration series for confirmatory purposes.

human Dopamine Receptor D2 (DRD2), DRD2 (gene 1813), sequence (P14416 whole entry, looked up): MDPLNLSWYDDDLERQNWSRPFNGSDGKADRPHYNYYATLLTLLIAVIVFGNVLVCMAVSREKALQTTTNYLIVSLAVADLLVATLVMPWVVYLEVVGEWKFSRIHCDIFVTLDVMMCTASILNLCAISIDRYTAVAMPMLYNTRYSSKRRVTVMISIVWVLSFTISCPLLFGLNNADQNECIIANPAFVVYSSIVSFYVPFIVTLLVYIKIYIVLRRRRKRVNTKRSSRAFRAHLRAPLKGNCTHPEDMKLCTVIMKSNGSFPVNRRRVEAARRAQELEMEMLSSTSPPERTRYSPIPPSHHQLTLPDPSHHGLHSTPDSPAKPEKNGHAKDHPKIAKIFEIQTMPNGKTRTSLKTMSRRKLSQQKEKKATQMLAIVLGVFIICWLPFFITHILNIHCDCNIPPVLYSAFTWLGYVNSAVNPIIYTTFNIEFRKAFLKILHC

Question: For `CSc1ccc(Oc2ccc(S(N)(=O)=O)cc2CN(C)C)cc1C`, which AC50 is on record?
Answer: The AC50 was 15 µM (active).

Question: For `CCCCCCCCCCCCCCOS(=O)(=O)O`, which AC50 is on record?
Answer: Its AC50 is 15.1 µM (active).

Question: Which outcome does the source give for `O=C(N[C@@H](c1ccccc1)[C@@H]1CCCCN1)c1cccc(C(F)(F)F)c1Cl` here?
Answer: The outcome was “inactive”.

Question: Which AC50 does the source give for `CN(C)C(=O)NC1(c2ccccc2)CCN(CCC[C@]2(c3ccc(Cl)c(Cl)c3)CCCN(C(=O)c3ccccc3)C2)CC1` here?
Answer: The AC50 was 4 µM (active).

Question: How did the AC50 turn out when `CCN(CC)CCOc1ccc(C(=C(Cl)c2ccccc2)c2ccccc2)cc1` was run?
Answer: Its AC50 is 1.79 µM (active).

Question: With `Cc1cc(SC2=C(O)C[C@@](CCc3ccc(N)cc3)(C(C)C)OC2=O)c(C(C)(C)C)cc1CO` as the compound, how does the outcome read?
Answer: The outcome was “inactive”.

Question: With `O=C(O)c1[nH]n(-c2ccc(S(=O)(=O)O)cc2)c(=O)c1N=Nc1ccc(S(=O)(=O)O)cc1` as the compound, how does the outcome read?
Answer: Its outcome is “inactive”.

Question: With `Cc1c(C)c2c(c(C)c1O)CCC(C)(COc1ccc(CC3SC(=O)NC3=O)cc1)O2` (stereo not given) as the compound, how does the outcome read?
Answer: The outcome was “inactive”.

Question: How did the outcome turn out when `COc1ccc(OC(F)(F)F)cc1CN[C@H]1CCCN[C@H]1c1ccccc1` was run?
Answer: The outcome was “inactive”.

Question: With `CN(C)C(=O)NC1(c2ccccc2)CCN(CC[C@@]2(c3ccc(F)c(F)c3)CN(C(=O)c3ccccc3)CCO2)CC1` as the compound, how does the outcome read?
Answer: The outcome was “inactive”.
